About 83,000 compounds went through this panel and 20% of them were active in at least one assay; those are over-represented in the sample as a whole.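 Growth was measured after 48 h exposure to one concentration of compound in 96-well plates. Values under 10 count as active.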 Unmarked numbers belong to inactive results. Activity calls are given as the source filed them.

What all share (test): NCI-60 one-dose screen, 48 h (100 = growth as untreated, 0 = no growth, -100 = all killed)
Holding throughout (settings): 10 µM

Assay [1] has as its system NCI-H23 lung.
The test system of assay [2] is NCI-H226 lung.
Assay [3] concerns HOP-62 NSCLC.
Assay [4] deals with NCI-H460 lung.
In assay [5] the test system is HOP-92 NSCLC.
Assay [6] has as its system NCI-H522 lung.
Assay [7] has as its system A549/ATCC NSCLC.
Assay [8] concerns 786-0 renal.
The subject of assay [9] is COLO 205 colon.

For `CC[C@@H]1NC(=O)[C@H]([C@H](O)[C@H](C)C/C=C/c2ccc(CN3C(=O)CCCC3=O)cc2)N(C)C(=O)[C@H](C(C)C)N(C)C(=O)[C@H](CC(C)C)N(C)C(=O)[C@H](CC(C)C)N(C)C(=O)[C@@H](C)NC(=O)[C@H](C)NC(=O)[C@H](CC(C)C)N(C)C(=O)[C@H](C(C)C)NC(=O)[C@H](CC(C)C)N(C)C(=O)CN(C)C1=O`, the growth in [1] is 68.8%; in [2], -22.8% (active); in [3] it was 62.1%; in assay [4] it was 71.2%; in [5], 53.3%; in assay [6], 23.5%. The results for the growth in [7], in assay [8] and in assay [9] were 47.1%, 67.1% and 53.9%, respectively.

For the compound `CC(C)c1ccc(C(C)C(=O)N(CC2=C(C(C)c3ccccn3)c3ccccc3C2)C(C)C)cc1` (stereo not given), the growth in assay [1] is 26.3%; in assay [2] it was 57.1%; in assay [3], 59.2%; in [4], 23.1%; in assay [5] it was 20.3%; in [6] it was 24.9%. Also, the growth in assay [7] was 36%; in assay [8] it was 40.9%; in assay [9], 35.7%.

As for `COc1cccc(C2C(C#N)=C(N)Oc3cc(N)ccc32)c1` (stereo not given), the growth was 37.8% in assay [1]; 70% in assay [2]; 45.4% in [3]; 11.9% in assay [4]; 36.9% in assay [5]; -0.592% (active) in assay [6]. Besides, the growth in assay [7] is 20.2%; in [8] it was 53.9%; in assay [9] it was 18.1%.

Take `Cc1ccc(N=Nc2ccccc2)cc1`: the growth in assay [1] was 95.1%; in assay [2], 108%; in [3] it was 90.5%; in [4], 105%; in assay [5], 90.9%; in assay [6], 84.2%. The growth in assay [7] was 87.8%; in [8], 89.6%; in assay [9], 106%.

Turning to `Clc1ccc(Cc2ccncc2)cc1`, the growth in assay [1] is 105%; in [2], 109%; in assay [3], 107%; in [4], 113%; in assay [5] it was 85.6%; in assay [6], 82%. Moreover, the growth in [7] is 106%; in assay [8], 97.3%; in [9], 109%.

Turning to `COc1cc2c(cc1OC)C(C(CCCCCC(CCC(C)C)C1NCCc3cc(OC)c(OC)cc31)CCC(C)C)NCC2` (stereo not given), the growth is -87.4% (active) in assay [1]; -75.6% (active) in assay [2]; -96.7% (active) in [3]; -80.3% (active) in assay [4]; -90.4% (active) in assay [5]; -95.4% (active) in [6]. Moreover, the growth in assay [7] was -92.9% (active); in [8] it was -97.8% (active); in [9], -94.5% (active).

`CCCCCCCCCCOC(c1ccccc1)c1ccccc1`: the growth in [1] is 83%; in [2], 85.5%; in assay [3] it was 87.8%; in [4], 101%; in assay [5], 103%; in [6], 75.8%. Besides, the results for the growth in assay [7], in assay [8] and in assay [9] were 83.6%, 98% and 104%, respectively.

In the case of `CCOC(=O)/C(=C(\C)N)C1CC(=O)NC1=O` (stereo not given), the growth was 96.3% in [1]; 97.3% in assay [2]; 107% in [3]; 101% in assay [4]; 112% in assay [5]; 102% in assay [6]. Further, the growth in assay [7] is 101%; in assay [8], 101%; in assay [9], 109%.

`C(=N\Nc1ncnc2sc3c(c12)CCNC3)/c1cccc2ccccc12`: the growth is 98.9% in assay [1]; 97.1% in assay [2]; 79.9% in assay [3]; 62.8% in [4]; 93.4% in [5]; 97% in assay [6]. The results for the growth in assay [7], in assay [8] and in assay [9] were 67.6%, 59.5% and 63.5%, respectively.

Consider `COc1ccc(/C=C2\CCCC3=C2N=C2SC(C)=CN2C3c2ccc(OC)cc2)cc1` (stereo not given), for which the growth was 90.3% in [1]; 94.1% in assay [2]; 104% in [3]; 104% in assay [4]; 93.8% in [5]; 89.6% in [6]. Also, the growth was 90.7% in assay [7], 104% in assay [8] and 115% in assay [9].

For the compound `CCC(CC)n1c(C)cc(=O)n1C(CC)CC`, the growth in assay [1] is 101%; in assay [2], 99.1%; in assay [3], 96.1%; in [4] it was 103%; in assay [5], 99.9%; in assay [6], 106%. Further, the results for the growth in assay [7], in [8] and in assay [9] were 101%, 105% and 115%, respectively.

On to `CC(C)N(CCOc1ccc(-c2nc3sccn3c2-c2ccnc(S(C)(=O)=O)n2)cc1)C(C)C`, for which the growth in assay [1] is 90.3%; in assay [2] it was 87.7%; in assay [3], 85.2%; in assay [4], 102%; in assay [5] it was 29.6%; in assay [6], -26.9% (active). Besides, the growth is 105% in assay [7], 77.6% in assay [8] and 86.8% in [9].

For `O=C(CCCCC(=O)Oc1c(Cl)cc(Cl)cc1[N+](=O)[O-])Oc1c(Cl)cc(Cl)cc1[N+](=O)[O-]`, the growth in assay [1] was 96.5%; in assay [2], 106%; in [3], 102%; in assay [4] it was 106%; in [5], 118%; in [6] it was 89.5%. Besides, the results for the growth in assay [7], in assay [8] and in assay [9] were 103%, 101% and 121%, respectively.

In the case of `COc1cc(C(=O)N2CCN(c3cc4c(cc3F)c(=O)c(C(=O)NO)cn4C3CC3)CC2)cc(OC)c1OC`, the growth was 94.9% in assay [1]; 95.1% in [2]; 97% in assay [3]; 105% in [4]; 99.1% in [5]; 87.4% in assay [6]. Further, the growth in assay [7] is 99%; in [8] it was 93.6%; in [9], 104%.

For `COc1cc(C(=O)/C(C)=C/c2c[nH]c3ccccc23)cc(OC)c1OC`, the growth in [1] is 32.3%; in assay [2] it was 61.7%; in assay [3], 39.2%; in [4], 9.7% (active); in [5], 47.1%; in assay [6], -19.4% (active). The results for the growth in assay [7], in assay [8] and in [9] were 11.6%, 11% and -39.2% (active), respectively.
